Our source for the INHIBITION values is ChEMBL document CHEMBL4513216, “Probing the Open Global Health Chemical Diversity Library for Multistage-Active Starting Points for Next-Generation Antimalarials” (ACS Infect Dis, 2020).

Molecules are shown by their SMILES. Out of some 69,000 compounds screened, about 8,600 (12%) showed an effect of 50% or more. Shown is part of a subset that was picked to be rich in strong results.

This assay concerns Plasmodium berghei. The experiment in a line: Screen against P. berghei liver stage (PbLuc), transformed with Luciferase, at 10uM. The class given is functional, HepG2. Particulars: tested at 10 uM.
On to `Cc1ccc(N2CCN(C)c3ncccc3C2)nn1`, for which the INHIBITION is 48.2%. Under `Cc1cc(C2CCCN(Cc3noc(Cc4ccccc4)n3)C2)n[nH]1` (configuration not stated) stands -10.8%. Under `CCCC(=O)N(C)CC(=O)Nc1ccc(Br)cn1` stands -9.37%. Under `CCC(CC)NC(=O)c1ncn2c1CN(CC)S(=O)(=O)c1ccccc1-2` stands 52%. On to `Cc1[nH]c2ccc(CNC(=O)c3ccc(CN4CCCC4)o3)cc2c1C`, for which the INHIBITION was 40.3%. For the molecule `CCn1cc(S(=O)(=O)Nc2nc3c(s2)CCCC3)cn1`, the INHIBITION was -35.4%. Then `CCN1CCN(C(=O)C2CC(=O)N(c3cnn(C(C)C)c3)C2)CC1` (configuration not stated), with 23.1%.

As for `O=S(=O)(c1cn[nH]c1)N1CCCC(O)(CN2CCOCC2)CC1` (configuration not stated), the INHIBITION turned out to be 13.125%. Consider `O=C(CCc1nc(C2CC2)no1)c1ccc(F)c(F)c1`, for which the INHIBITION is recorded as -2.43%. Then `Cc1ccc(NCc2cnc3n2CCN(c2ncccn2)CC3)nn1`, with 35.2%; and `Cc1cc(C)n(C2CN(CC(=O)N(C)Cc3ccco3)C2)n1`, with 39.7%; and `N#Cc1cc(Br)ccc1NC1CCN(CC(N)=O)CC1`, with 45.4%. Then `Cc1ccsc1CNCCCOc1ccccn1`, with -19.1%. Under `Cc1cnn(C2CCCN(C(=O)c3cc(C4CC4)on3)C2)c1` (configuration not stated) stands 59%; under `CCc1ncncc1C(=O)NCCNS(=O)(=O)c1ccc(C)cc1`, -70.7%; under `CCN(C(=O)COC)C(c1cccnc1)c1ccc2c(c1)CCO2` (configuration not stated), 51.8%. On to `CN(CCNC(=O)c1ccnc(-n2ccnc2)c1)C1CC1`, for which the INHIBITION came out at -3.83%. Regarding `O=C(c1ccc2[nH]cnc2c1)N1CCC(Oc2ccccn2)CC1`, the INHIBITION is given as 35.2%. Then `CCn1nccc1CNc1[nH]cnc2nc(C)nc1-2`, with 26.4%; and `COCCN1CCC(c2nc3ccc(NC4CCC4)cn3n2)CC1`, with 57.5%. Then `CC(C)c1noc(CCNC(=O)NCC2Cc3ccccc3O2)n1` (configuration not stated), with -34.8%. Then `COCCN1CCN(Cc2ccco2)Cc2ccc(C)nc21`, with 23.1%. Take `O=C1NC2(CCCN(C(=O)CCn3cncn3)C2)Oc2ccccc21` (configuration not stated): the INHIBITION is recorded as -5.279%. Then `CN(CCOc1ccc(F)cc1)S(=O)(=O)c1cnn(C)c1`, with 21.2%; and `CCCC1CN(CCOC)C(=O)c2cccnc2O1` (configuration not stated), with 26.8%.

Take `Cc1noc(C)c1CN1CC[C@H]2C[C@H](c3nccs3)O[C@@H]2C1`: the INHIBITION amounted to 40.4%. Regarding `CC(=O)N[C@@H]1Cc2ccccc2[C@H]1Nc1ccncn1`, the INHIBITION came to 67.5%.

Take `CCC1CN(Cc2cccc(C(=O)N(C)C)c2)CCN1CCOC` (configuration not stated): the INHIBITION was -34%. Under `O=C1C(NS(=O)(=O)c2cccc(F)c2)CCN1Cc1ccccc1` (configuration not stated) stands -5.25%; under `CC(C)N1CCOCC2(CCN(c3cnccn3)CC2)C1`, 35.8%; under `Cc1nsc(N2CCCN(C(=O)CCc3ccsc3)CC2)n1`, 15.7%. Then `Cn1ccc(CN2CCC(c3ccccc3)CC2)cc1=O`, with 38%; and `O=C(NCC(=O)N1CCCc2ccccc21)c1c(O)cc(F)cc1F`, with 80.6%; and `Clc1snnc1CN1CCCC1Cn1cncn1` (configuration not stated), with -11.4%.

As to `CCCNC(c1cccnc1)c1ccc(F)cc1F` (configuration not stated), the INHIBITION was 12.9%. With `Cc1csc(N2CCN(Cc3nnsc3Cl)CC2C)n1` (configuration not stated), the INHIBITION worked out at 45.2%. Under `Cn1nccc1C(=O)NCCN1CCC(O)(c2ccc(F)cc2)CC1` stands 14.65%; under `CC(Oc1cc(Cl)cc(Cl)c1)C(=O)NCCC(=O)N(C)C` (configuration not stated), 30.7%. Under `CCc1nc(CN(C(C)=O)C2CCN(CCc3ccncc3)C2)no1` (configuration not stated) stands 66.7%. For the molecule `CC(C(=O)N1CCOCC1)n1cncn1` (configuration not stated), the INHIBITION stood at -18.8%. In the case of `COCC(=O)NC1CC2(CCN(CCF)CC2)Oc2ccccc21` (configuration not stated), the INHIBITION was -5.94%. Then `CC(C)CCN1CCN(C(=O)c2ccc(=O)[nH]n2)CC1`, with 47%. Under `c1cncc(CN(Cc2ccc(-n3ccnc3)cc2)CC2CCCO2)c1` (configuration not stated) stands 23.2%. `COc1ccc(CNCC(O)c2cccc(O)c2)cc1Br` (configuration not stated): the INHIBITION is reported as 14.5%. Under `CNC(=O)[C@H]1C[C@@H]2CN(Cc3c(C)noc3C)C[C@@H]2N1C(C)=O` stands 22.2%; under `Cc1ccc(NC(=O)c2ccc(=O)n(CC(=O)NC3CCCC3)n2)cc1`, 16.2%; under `Cc1ccc(C(=O)NC2CCN(C(=O)Nc3ccccn3)CC2)s1`, -21.9%.

Take `CCN(c1ccc(C(=O)N2CCC(C)CC2)cc1)S(=O)(=O)CC`: the INHIBITION was found to be 22.9%. Then `c1cn(Cc2ccc(N3CCCN(C4CCCC4)CC3)nc2)cn1`, with 13.5%. For the molecule `CN(C)c1cc(CNC(=O)c2ccc(Br)cc2F)ccn1`, the INHIBITION turned out to be 16.8%. Under `CN(CC(=O)NCCCOc1ccc(F)cc1)c1ccc(C#N)cn1` stands 3.84%; under `CN1CC[C@H](c2nnc(Cc3c[nH]c4ccccc34)o2)C1`, 24.9%.

`Cc1ccncc1C(=O)N1CCCC(C(=O)CCc2ccccc2)C1` (configuration not stated): the INHIBITION was -34.8%. As for `COc1cccc(CN2CCCC3(CCN(C(=O)N4CCCC4)C3)C2)c1` (configuration not stated), the INHIBITION was 8.74%. Then `Cc1c(C(=O)NC2CCCOc3cc(Cl)ccc32)cnn1C` (configuration not stated), with -25.8%; and `O=C1Nc2ccccc2CNC12CCN(CC1CC1)CC2`, with 20.1%. As to `COc1c(CNCc2nnc3n2CCCCC3)c(C)nn1C`, the INHIBITION was 31.6%.

Regarding `COc1ccccc1OCc1cc(C(=O)N2C[C@@H](C)O[C@@H](C)C2)n[nH]1`, the INHIBITION is recorded as -16%.

Regarding `CCC(c1ccc(F)cc1)S(=O)(=O)CCO` (configuration not stated), the INHIBITION came to 15.9%. Then `Cc1cnc(CN2CC=C(c3c[nH]c4ncccc34)CC2)o1`, with 44.9%; and `CCC(=O)NC1CCN(c2cccc(CC)c2)CC1`, with 50.4%.

On to `CCc1cccc(N2CCC(NC(=O)c3ccco3)CC2)c1`, for which the INHIBITION is on record as 91.4%. Take `CNc1cc(C2CCCN(S(=O)(=O)c3cn[nH]c3)C2)ccn1` (configuration not stated): the INHIBITION worked out at 28%. Then `O=C(CN1CCCC(Cn2cncn2)C1)NCCC1=CCCCC1` (configuration not stated), with 37.9%. Under `CC(=O)NCc1nnc2n1CCN(Cc1cccs1)C2` stands 76.2%; under `CNS(=O)(=O)c1ccc(CN2CCCC2c2ccc(F)cc2)cc1` (configuration not stated), 51.3%. `CCCc1noc(CCC(=O)N2CCCC2c2cccs2)n1` (configuration not stated): the INHIBITION worked out at 29.7%.
